From PubChem BioAssay (NCI)
About 83,000 compounds went through this panel and 20% of them were active in at least one assay; those are over-represented in the sample as a whole.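 Step 1: grow cells in 96-well plates. Step 2: add test compound at a single concentration. Step 3: incubate 48 h. Step 4: record percent growth.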 Active and inactive are the calls of the source. How the source made its calls: active means growth percent below 10; inactive means the rest.

Experiments:
Assay in all cases: NCI-60 one-dose screen, 48 h (100 = growth as untreated, 0 = no growth, -100 = all killed)
Conditions in all cases: 10 µM unless noted
[1] = tested on: SR leukemia
[2] = tested on: RPMI-8226 leukemia
[3] = tested on: OVCAR-8 ovarian
[4] = tested on: OVCAR-5 ovarian
[5] = tested on: OVCAR-4 ovarian
[6] = tested on: SK-OV-3 ovarian
[7] = tested on: IGROV1 ovarian
[8] = tested on: OVCAR-3 ovarian
[9] = tested on: HS 578T breast
[10] = tested on: NCI/ADR-RES ovarian

Measured: growth

N#CC1=C(N)Oc2c(ccc3ccccc23)C1c1ccccc1 (stereo not given)
active: [2] 8.06% | [3] 7.27% | [8] -2.34% | [10] 2.65%
inactive: [1] 15.2% | [4] 33.8% | [5] 50.3% | [6] 12.7% | [7] 27.2% | [9] 28.8%

COc1ccc(-c2cc(-c3ccc(Cl)cc3)c(C#N)c(=O)n2Cc2ccc(C(=O)Nc3ccccc3N)cc2)cc1
inactive: [1] 40.9% | [2] 57.1% | [3] 92.8% | [4] 96.7% | [5] 76.3% | [6] 92.6% | [7] 78.3% | [8] 42.6% | [9] 46.2% | [10] 71.2%

CC(=O)c1c(C)nc2ccccc2c1/C=C/c1ccc(F)cc1
inactive: [1] 81.2% | [2] 66.5% | [3] 92.9% | [4] 97.7% | [5] 76.7% | [6] 100% | [7] 85.1% | [8] 92.9% | [9] 91.9% | [10] 67.6%

O=C(O)c1cn(C2CC2)c2cc(N3CCN(Cc4ccc5ccccc5c4O)CC3)c(F)cc2c1=O
inactive: [2] 73.5% | [3] 14.4% | [4] 51% | [5] 32.5% | [6] 49.7% | [7] 33.3% | [10] 48%
active: [1] 6.63% | [8] -26.2% | [9] -1.88%

NC(N)=NCCCCCNc1noc(Cc2c[nH]c3cc(Br)ccc23)n1
inactive: [1] 98.3% | [2] 39.6% | [3] 64.6% | [4] 85.4% | [5] 67.5% | [6] 83.7% | [7] 56.3% | [8] 33.4% | [9] 56.9% | [10] 101%

COc1cc(-c2csc(NC(=O)c3ccc(N4CCOCC4)c(C(F)(F)F)c3)n2)cc(OC)c1OC
active: [2] 6.74% | [3] 2.22% | [10] 3.62%
inactive: [1] 23.3% | [4] 83.9% | [5] 23.1% | [6] 74.5% | [7] 29.5% | [8] 38.3% | [9] 60%

O=C(CN1C(=O)NC2NC(=O)NC21)N/N=C/c1ccccc1[N+](=O)[O-] (stereo not given)
inactive: [1] 110% | [2] 109% | [3] 104% | [4] 108% | [5] 99.6% | [6] 104% | [7] 107% | [8] 123% | [9] 107% | [10] 105%

c1cnc2c(-c3nc4ccc5[nH]ncc5c4c4c3CCCC4)c[nH]c2c1
active: [1] 5.93%
inactive: [2] 34.5% | [3] 23.8% | [4] 37.3% | [5] 27.9% | [6] 51.5% | [7] 18% | [8] 26.4% | [9] 63.4% | [10] 80.6%

COc1cc(-c2nccc3[nH]c(-c4ccc5cc[nH]c5c4)nc23)cc(OC)c1OC
inactive: [3] 12.4% | [4] 41.5% | [5] 39.3% | [7] 29.5% | [9] 31.1% | [10] 12.7%
active: [1] -4.95% | [2] -43% | [6] 1.3% | [8] 2.2%

Cc1cc(N2CCN(CCNc3ccnc4cc(Cl)ccc34)CC2)nc(N2CCOCC2)n1
active: [1] 3.62%
inactive: [2] 35.3% | [3] 74.1% | [4] 92.9% | [5] 53.8% | [6] 85.2% | [7] 66% | [8] 73.1% | [9] 85.8% | [10] 66.1%

Nc1c(C(=O)Nc2ccccc2F)sc2nc3c(cc12)CCCC3
inactive: [1] 13.3% | [2] 28% | [3] 40.7% | [4] 74.7% | [5] 54% | [6] 26.6% | [7] 58.9% | [9] 48.9% | [10] 24.7%
active: [8] 4.6%

CC/C(=C(/c1ccc(Cl)cc1)c1ccc(OCCN(C)C)cc1)c1ccc(Cl)cc1
active: [1] -6.88%
inactive: [2] 32.8% | [3] 75.1% | [4] 83.9% | [5] 78% | [6] 90% | [7] 72.5% | [8] 65% | [9] 75.1% | [10] 74.8%

OCCn1cc(-c2nc(-c3c[nH]c4ncccc34)cs2)c2ccccc21
inactive: [1] 53.5% | [2] 57.8% | [3] 90.4% | [4] 90.5% | [5] 51.7% | [6] 70.2% | [7] 56.1% | [8] 81.7% | [9] 71.3% | [10] 94.6%

CC(=O)N1N=C(c2ccc(Nc3nc(Nc4ccccc4)nc(Nc4ccccc4)n3)cc2)CC1c1ccccc1 (stereo not given)
inactive: [1] 62.3% | [2] 59.9% | [3] 82.9% | [4] 91.9% | [5] 96.5% | [6] 95.5% | [7] 54.1% | [8] 88.6% | [9] 89.3% | [10] 84.6%

O=C1C(Cl)=C(NCCCCCCNC2=C(Cl)C(=O)c3ccccc3C2=O)C(=O)c2ccccc21
inactive: [1] 88% | [2] 85.2% | [3] 77.6% | [4] 110% | [5] 22.5% | [6] 98% | [7] 38.2% | [8] 47.3% | [9] 89.3% | [10] 93.5%

CN1CCN(c2cc(Nc3cc(C4CC4)[nH]n3)nc(Nc3ccc(CC(=O)NCc4cccc(F)c4)cc3)n2)CC1
active: [7] -13.8% | [9] -6.93%
inactive: [1] 30.3% | [2] 54.3% | [3] 40.7% | [4] 11% | [5] 43.9% | [6] 24% | [8] 41.7% | [10] 94.4%

COc1ccc(C(=O)Nc2cccc(-c3cc(=O)c4c(OC)c(OC)c(OC)cc4o3)c2)cc1
inactive: [1] 28.6% | [2] 18.8% | [3] 57.9% | [4] 95.6% | [5] 62% | [6] 108% | [7] 53.9% | [8] 66.8% | [9] 42.9% | [10] 60.2%

CS(=O)(=O)Nc1cncc(-c2ccc3ncnc(Nc4cncc(Cl)c4)c3c2)c1
inactive: [1] 87.9% | [2] 102% | [3] 87.1% | [4] 74.3% | [5] 108% | [6] 81.8% | [7] 69.8% | [8] 52.9% | [9] 56.6% | [10] 95.7%

CC(=O)N1N=C(c2ccc(C(F)(F)F)c(F)c2)CC1c1[nH]c(C)c(C(=O)NCC(F)(F)F)c1C (stereo not given)
inactive: [1] 86.9% | [2] 90.7% | [3] 41.9% | [4] 79.3% | [5] 13.6% | [6] 75.2% | [7] 69.5% | [8] 68.3% | [9] 31.8% | [10] 78.5%

O=C1c2ccc3c4c5ccc(c24)C(=O)N1CCCOCCCCOCCCNCc1ccc(cc1)CNCCCOCCCCOCCCN(C3=O)C5=O
inactive: [6] 12.9% | [9] 85.6% | [10] 90%
active: [1] -10.9% | [2] 3.9% | [3] -29.6% | [4] -63.3% | [5] -97.8% | [7] -78.4% | [8] -27.2%

O=C1NC(=C(Cl)Cl)/C(=N\S(=O)(=O)NCc2ccccc2)N1
inactive: [1] 65.3% | [2] 75.6% | [3] 94.6% | [4] 98.4% | [5] 108% | [6] 97.1% | [7] 102% | [8] 105% | [9] 122% | [10] 109%
